Calls of active or inactive are those of the source. The calls were made as follows: active = hit-call score of the fitted dose curve at least 0.9, where 1 is the maximum; inactive = score below 0.9.

The nature of one test: ATG_E_Box_CIS: Attagene CIS-FACTORIAL HepG2 Assay for human Enhancer Box (E-box) (AID 2282936). To be noted: HepG2 E-box cis-reporter transcription, actives raise or lower the signal. The essentials: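 HepG2 cells transiently transfected with multiplexed cis-element reporter units sensing endogenous transcription factor activity; 24 h compound exposure. Reporter mRNA measured by RT-PCR, 6-FAM primer extension, HpaI digestion and capillary electrophoresis; bidirectional fit versus DMSO.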
As for `CCOCCOCCOCC`, the outcome was inactive.

As to `C=C1C[C@]23C[C@@]1(O)CC[C@H]2[C@@]12C=C[C@H](O)[C@@](C)(C(=O)O1)[C@H]2[C@@H]3C(=O)O`, the result was inactive.

Regarding `OCc1cccc(Oc2ccccc2)c1`, the outcome was inactive.

For `C=CCN(CC=C)CC=C`, the outcome was inactive.

Turning to `CC(C)(N=C=O)c1cccc(C(C)(C)N=C=O)c1`, the result was inactive.

Take `C[Si]1(C)O[Si](C)(C)O[Si](C)(C)O1`: the result was inactive.

Turning to `CCOc1ccccc1O`, the result was inactive.

For `Cc1cc(=O)oc2cc(N(C)C)ccc12`, the outcome was inactive.

Consider `CCCCOCC`, for which the result was inactive.

For `C1CCCCC1`, the result was inactive.

In the case of `CC1=CC[C@@]23C[C@@H]1C(C)(C)[C@@H]2CC[C@H]3C`, the outcome was inactive.

For `O=C1NC2NC(=O)NC2N1` (stereo not drawn), the result was inactive.

`Nc1ccc(NCCO)c([N+](=O)[O-])c1`: the result was inactive.

`CC(C)(CO)[C@@H](O)C(=O)NCCC(=O)O`: the outcome was inactive.

As to `C[Si](C)(C)O[Si](C)(C)C`, the result was inactive.

A short description of a further test: ATG_M_61_CIS: Attagene CIS-FACTORIAL HepG2 Assay for M61 Transcription Factor (Internal Marker) (AID 2282937). To be noted: HepG2 Attagene CIS-FACTORIAL M61 internal marker reporter; actives raise or lower the signal. In a few lines:
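Cells were transfected with reporter units under cis-regulatory promoters, treated with chemicals for 24 h, then lysed for RNA. Reporter transcripts were quantified by RT-PCR and capillary electrophoresis, and activity was fitted bidirectionally against DMSO.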
For the molecule `CCOC(=O)CC(C)O` (stereo not drawn), the molecule was called inactive.

Consider `CCCC(=O)OCCc1ccccc1`, for which the outcome was inactive.

For `CC1(C)O[C@@H]2[C@@H](CO[C@@]3(COS(N)(=O)=O)OC(C)(C)O[C@@H]23)O1`, the call was inactive.

With `[Cl][Au]([Cl])[Cl]`, the molecule was classed as inactive.

As for `CCCCCC(C=O)=Cc1ccccc1`, the molecule was classed as inactive.

As for `C=CC(C)C#N` (stereo not drawn), the call was inactive.

As to `C[C@H]1O[C@@H](O[C@H]2[C@@H](O)C[C@H](O[C@H]3[C@@H](O)C[C@H](O[C@H]4CC[C@@]5(C)[C@H](CC[C@@H]6[C@@H]5C[C@@H](O)[C@]5(C)[C@@H](C7=CC(=O)OC7)CC[C@]65O)C4)O[C@@H]3C)O[C@@H]2C)C[C@H](O)[C@@H]1O`, the call was inactive.

`ClC(c1ccccc1)(c1ccccc1)c1ccccc1`: the molecule was classed as inactive.

Turning to `O=c1c(O)c(-c2ccc(O)cc2)oc2cc(O)cc(O)c12`, the call was inactive.

With `CN1CCOCC1`, the result was inactive.

For `CC/C=C\CC/C=C/CO`, the molecule was called inactive.

With `CS(=O)(=O)c1ccc(C2=C(c3ccccc3)C(=O)OC2)cc1`, the outcome was inactive.

On to `CC1C2CC(CC2C2CCCC(O)C2)C1(C)C` (stereo not drawn), for which the molecule was classed as inactive.

In the case of `COC(=O)Nc1ccc(Cl)c(Cl)c1`, the molecule was called inactive.

`CC(O)C1CCCCC1` (stereo not drawn): the outcome was inactive.

Regarding `Oc1c(Cl)cc(Cl)c(Cl)c1Cc1c(O)c(Cl)cc(Cl)c1Cl`, the molecule was classed as inactive.

Consider `N#Cc1ccc(CC(=O)c2cccc(C(F)(F)F)c2)cc1`, for which the result was inactive.

With `COS(=O)(=O)O`, the result was inactive.

Take `CCCCCCOC(=O)CCC`: the call was inactive.

On to `COC(C)(C)CCCC(C)CC=O` (stereo not drawn), for which the call was inactive.

For the molecule `CSCCC=O`, the call was inactive.

As for `Brc1ccc(Br)c(Br)c1`, the call was inactive.

As to `Cc1cc(C)nc(NS(=O)(=O)c2ccc(N)cc2)n1`, the outcome was inactive.

Take `CCOCCOCCOCC`: the molecule was classed as inactive.

For the molecule `C=C1C[C@]23C[C@@]1(O)CC[C@H]2[C@@]12C=C[C@H](O)[C@@](C)(C(=O)O1)[C@H]2[C@@H]3C(=O)O`, the outcome was inactive.

`OCc1cccc(Oc2ccccc2)c1`: the call was inactive.

As to `C=CCN(CC=C)CC=C`, the molecule was called inactive.

As to `CC(C)(N=C=O)c1cccc(C(C)(C)N=C=O)c1`, the result was inactive.

Consider `C[Si]1(C)O[Si](C)(C)O[Si](C)(C)O1`, for which the result was inactive.

With `CCOc1ccccc1O`, the molecule was classed as inactive.

For the molecule `Cc1cc(=O)oc2cc(N(C)C)ccc12`, the molecule was called inactive.

On to `CCCCOCC`, for which the molecule was classed as inactive.

`C1CCCCC1`: the outcome was inactive.

Take `CC1=CC[C@@]23C[C@@H]1C(C)(C)[C@@H]2CC[C@H]3C`: the result was inactive.

Consider `O=C1NC2NC(=O)NC2N1` (stereo not drawn), for which the outcome was inactive.

As for `Nc1ccc(NCCO)c([N+](=O)[O-])c1`, the molecule was classed as inactive.

Take `CC(C)(CO)[C@@H](O)C(=O)NCCC(=O)O`: the molecule was classed as inactive.

Take `C[Si](C)(C)O[Si](C)(C)C`: the call was inactive.

The nature of a further test: ATG_EGR_CIS: Attagene CIS-FACTORIAL HepG2 Assay for human Early Growth Response 1 (EGR1) (AID 2282938). As to conditions: HepG2 Attagene CIS-FACTORIAL EGR reporter mRNA; actives raise or lower the signal. The essentials: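 Endogenous TF activity in HepG2 liver cells was gauged through cis-promoter reporter constructs transiently transfected. After 24 h dosing, reporter mRNA was quantified by RT-PCR and capillary electrophoresis, and curves fitted in both directions versus DMSO.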
As to `CCOC(=O)CC(C)O` (stereo not drawn), the molecule was called inactive.

Consider `CCCC(=O)OCCc1ccccc1`, for which the result was inactive.

Regarding `CC1(C)O[C@@H]2[C@@H](CO[C@@]3(COS(N)(=O)=O)OC(C)(C)O[C@@H]23)O1`, the call was inactive.

With `[Cl][Au]([Cl])[Cl]`, the molecule was called inactive.

For the molecule `CCCCCC(C=O)=Cc1ccccc1`, the result was inactive.

As for `C[C@H]1O[C@@H](O[C@H]2[C@@H](O)C[C@H](O[C@H]3[C@@H](O)C[C@H](O[C@H]4CC[C@@]5(C)[C@H](CC[C@@H]6[C@@H]5C[C@@H](O)[C@]5(C)[C@@H](C7=CC(=O)OC7)CC[C@]65O)C4)O[C@@H]3C)O[C@@H]2C)C[C@H](O)[C@@H]1O`, the AC50 (in general, the midpoint of the concentration-response curve, whichever way the signal moves) was 163 nM (active).

For `O=c1c(O)c(-c2ccc(O)cc2)oc2cc(O)cc(O)c12`, the molecule was classed as inactive.

For `CN1CCOCC1`, the molecule was called inactive.

Take `CC/C=C\CC/C=C/CO`: the molecule was classed as inactive.

Turning to `CC1C2CC(CC2C2CCCC(O)C2)C1(C)C` (stereo not drawn), the outcome was inactive.

Regarding `COC(=O)Nc1ccc(Cl)c(Cl)c1`, the result was inactive.

Consider `CC(O)C1CCCCC1` (stereo not drawn), for which the result was inactive.

Regarding `N#Cc1ccc(CC(=O)c2cccc(C(F)(F)F)c2)cc1`, the call was inactive.

As to `COC(C)(C)CCCC(C)CC=O` (stereo not drawn), the outcome was inactive.

For the molecule `Cc1cc(C)nc(NS(=O)(=O)c2ccc(N)cc2)n1`, the outcome was inactive.

Consider `C=C1C[C@]23C[C@@]1(O)CC[C@H]2[C@@]12C=C[C@H](O)[C@@](C)(C(=O)O1)[C@H]2[C@@H]3C(=O)O`, for which the outcome was inactive.

`OCc1cccc(Oc2ccccc2)c1`: the molecule was called inactive.

With `CC(C)(N=C=O)c1cccc(C(C)(C)N=C=O)c1`, the molecule was called inactive.

Turning to `C[Si]1(C)O[Si](C)(C)O[Si](C)(C)O1`, the molecule was classed as inactive.

As to `CCOc1ccccc1O`, the outcome was inactive.

`Cc1cc(=O)oc2cc(N(C)C)ccc12`: the result was inactive.

Regarding `C1CCCCC1`, the result was inactive.

Turning to `O=C1NC2NC(=O)NC2N1` (stereo not drawn), the result was inactive.

Take `Nc1ccc(NCCO)c([N+](=O)[O-])c1`: the molecule was called inactive.

With `CC(C)(CO)[C@@H](O)C(=O)NCCC(=O)O`, the outcome was inactive.

The record behind these values is PubChem BioAssay (EPA / NIEHS).
